Test results as given in publication PMC4336329 (PLoS ONE, 2015).
About 2,200 (0.71%) of roughly 310,000 compounds showed an effect of 50% or more. Effects have a minus sign here. Many of the other results were omitted from the sample, so strong results are more common in it than they were.

Molecular target: human ether-à-go-go-related gene (hERG) potassium channel (human, UniProt Q12809)
Test: primary screen, population patch clamp on CHO cells stably expressing hERG; higher = less effect of the substance

human ether-à-go-go-related gene (hERG) potassium channel, sequence (Q12809 whole entry, looked up): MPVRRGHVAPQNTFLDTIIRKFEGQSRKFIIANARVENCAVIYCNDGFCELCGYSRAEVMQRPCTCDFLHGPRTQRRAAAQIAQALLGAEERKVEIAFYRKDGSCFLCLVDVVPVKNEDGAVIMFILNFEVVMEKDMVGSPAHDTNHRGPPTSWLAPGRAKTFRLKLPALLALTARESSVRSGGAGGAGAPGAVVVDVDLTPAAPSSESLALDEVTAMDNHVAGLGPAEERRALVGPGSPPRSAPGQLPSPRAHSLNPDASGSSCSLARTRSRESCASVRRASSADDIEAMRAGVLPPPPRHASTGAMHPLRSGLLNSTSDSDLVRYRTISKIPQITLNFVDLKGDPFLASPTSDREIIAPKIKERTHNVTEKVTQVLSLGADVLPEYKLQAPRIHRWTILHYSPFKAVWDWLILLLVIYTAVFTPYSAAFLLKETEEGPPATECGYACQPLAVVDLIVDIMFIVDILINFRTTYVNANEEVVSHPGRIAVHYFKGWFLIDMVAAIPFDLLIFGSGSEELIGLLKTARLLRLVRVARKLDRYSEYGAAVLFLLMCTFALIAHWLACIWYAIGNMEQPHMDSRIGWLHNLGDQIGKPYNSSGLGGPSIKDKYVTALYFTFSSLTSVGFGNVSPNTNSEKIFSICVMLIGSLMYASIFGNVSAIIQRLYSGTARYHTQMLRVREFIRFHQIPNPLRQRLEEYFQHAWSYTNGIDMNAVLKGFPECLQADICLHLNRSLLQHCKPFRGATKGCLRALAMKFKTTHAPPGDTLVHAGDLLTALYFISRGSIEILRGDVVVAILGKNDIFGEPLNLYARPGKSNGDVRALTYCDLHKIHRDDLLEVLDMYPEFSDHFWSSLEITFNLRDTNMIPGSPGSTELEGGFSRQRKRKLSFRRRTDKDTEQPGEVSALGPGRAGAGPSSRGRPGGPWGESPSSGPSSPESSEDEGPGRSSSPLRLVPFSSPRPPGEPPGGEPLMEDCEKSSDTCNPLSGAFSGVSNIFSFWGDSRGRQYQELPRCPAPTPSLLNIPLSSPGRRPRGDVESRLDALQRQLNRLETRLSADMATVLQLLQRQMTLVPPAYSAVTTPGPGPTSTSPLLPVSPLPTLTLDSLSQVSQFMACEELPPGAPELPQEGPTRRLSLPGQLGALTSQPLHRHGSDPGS

SMILES	hERG current change (%, negative = inhibition) at 1uM
CCCCn1c(N)c(N(CCOC)C(=O)c2ccc(OCc3c(C)noc3C)cc2)c(=O)[nH]c1=O	19%
CCCN1CCN(C(=O)c2oc3ccccc3c2NC(=O)COc2ccc(OC)cc2)CC1	-46.3%
O=C(c1ccc(OC2CCN(Cc3ccc(F)cc3)CC2)cc1)N1CCCC1	7.68%
Cl.OC(COCC1COc2ccccc2O1)CN1CCN(c2ccccc2F)CC1 (centres unmarked)	-19.9%
CSc1ccccc1C(=O)N1CCN(S(=O)(=O)c2sc(C(=O)O)c(C)c2C(=O)O)CC1	0.019%
Cc1ccc(CN2C(=O)CN=C(c3ccccc3)c3ccccc32)cc1	2.73%
CCOc1ccc(CN2CCN(Cc3cnc(-c4ccccc4)s3)CC2CCO)cc1 (centres unmarked)	-90.1%
CCC(=O)c1ccccc1OCCN1CCN(CC)CC1.O=C(O)C(=O)O	-2.43%
Cc1ccc(-c2nn(-c3ccccc3Cl)cc2C(=O)NCC2CCCO2)cc1 (centres unmarked)	18.4%
CCn1c(=S)sc2c(=O)[nH]c(C)nc21	13.5%
OCCC1CN(Cc2cc(F)ccc2-n2cccn2)CCN1C1CCCC1 (centres unmarked)	3.09%
O=C(OCc1ccc([N+](=O)[O-])cc1)c1cc([N+](=O)[O-])ccc1N1CCOCC1	-67.2%
CCOC(=O)C1CCN(C2CCN(C(=O)c3oc4c(F)cccc4c3C)CC2)CC1	-67%
CC(C)(CO)CN1CCC(n2nccc2NC(=O)C2CCCC2)CC1	10.2%
CN1CCCC(C(=O)c2ccc(Cl)cc2)C1 (centres unmarked)	-2.93%
CC(C)CNS(=O)(=O)c1ccc(OCC(=O)Nc2ccc3c(c2)OCCO3)cc1	14.4%
Cc1ccc(NC(=O)CCN2CCN(C/C=C/c3ccccc3)CC2)cc1C.Cl	-53.2%
CC1CN(C(=O)C(Sc2ccccc2)c2ccccc2)CC(C)O1 (centres unmarked)	5.46%
Cl.OC(CN1C2=NCCN2c2ccccc21)c1ccccc1 (centres unmarked)	-5.32%
Cc1ccc(S(=O)(=O)N2CCCC2C(=O)Nc2nc3c(s2)CCCC3)cc1 (centres unmarked)	13.2%
COC(=O)C1=C(c2ccc(F)cc2OCc2ccccc2)C[C@@H]2CC[C@H]1N2C(=O)NCCNC(C)=O	16.4%
CC(=O)c1cc(F)c(N2CCN(C(=O)COc3ccc(F)cc3)CC2)cc1C	-38.2%

SMILES	hERG current change (%, negative = inhibition) at 1uM
COc1cccc(CN2CCC(n3nccc3NC(=O)CCCc3ccccc3)CC2)c1O	-55.4%
O=C(CCn1c(=O)[nH]c2ccccc2c1=O)N1CCN(c2ccc(Cl)cc2)CC1	-4.13%
C/C(=N/N1CCN(c2ccccc2)CC1)c1cccc([N+](=O)[O-])c1	8.81%
COc1ccc2c(c1)C(=O)CC(c1ccc3c(c1)OCCO3)O2 (centres unmarked)	16.1%
Cc1nc(S(=O)(=O)c2ccc(Cl)cc2)nc2c1CCC2	0.296%
Cc1ccc(CN2CCN(CC(=O)N=Nc3c(O)[nH]c4ccccc34)CC2)cc1	-75.3%
CCCCOc1ccc(C(=O)NCC(=O)N2CC=C(c3ccccc3)CC2)cc1	10.7%
Cc1cccc(NC(=O)Cn2c(=O)n(Cc3ccco3)c(=N)c3c4c(sc32)COC(C)(C)C4)c1	3%
CCOC(=O)c1[nH]c2ccc(OC)cc2c1NC(=O)CCN1CCCC(C)C1 (centres unmarked)	-3.69%
O=C(OCc1cc(=O)n2c(n1)sc1ccccc12)c1ccc(O)cc1	17.3%
COc1ccccc1NC(=O)N1CCN(c2ccc3nnc(-c4ccc(F)cc4)n3n2)CC1	13.5%
Cc1ccccc1-n1cc(-c2ccc(Br)cc2)nc1SCC(N)=O	10.3%
Cc1ccc(S(=O)(=O)N2CCCCC2)cc1C(=O)N(CCc1ccccc1)Cc1ccccc1	12.2%
CCOc1ncccc1C(=O)Nc1ccc(Cl)c(S(=O)(=O)N2CCCC2)c1	2.41%
Brc1ccc(OCCCCN2CCCCC2)cc1	-11.6%
COc1cc2c(cc1OC)/C(=C/C#N)NC(C)(C)C2	7.09%
CC(=O)Nc1ccc2c(c1)N(C(=O)CN(C)C)c1ccccc1CC2	9.16%
O=C1C2=C(SCCS2)C(=O)N1c1ccccc1	20.6%
Cc1nc(NCCc2ccc(S(N)(=O)=O)cc2)c2c3c(sc2n1)CCC3	11.8%
C[N+]1=C(/C=C/Nc2ccccc2)C(C)(C)c2ccccc21.[O-][Cl+3]([O-])([O-])[O-]	-62.8%
COCCCNCCC(CCC(C)C)c1ccc2c(c1)OCO2.Cl (centres unmarked)	-85.8%
O=[N+]([O-])c1ccc(N2CCOCC2)c2cccnc12	-7.04%
